Reference: PubChem BioAssay (NCI)
Compounds without any hit were thinned out: in the full panel of roughly 83,000, 20% have a hit.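 How to read the values: 0–100, growth inhibition (40 = 60% inhibited); 0, no net growth; -100 to 0, cell death (-40 = 40% of starting cells died; -100 = all dead).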 Active and inactive are the calls of the source.

System: T-47D breast
Assay: NCI-60 one-dose screen, 48 h (100 = growth as untreated, 0 = no growth, -100 = all killed)
Details: 10 µM unless noted
Method: Growth inhibition of the T-47D human tumor cell line is measured as a screen for anti-cancer activity. Cells are grown in 96 well plates and exposed to the test compound for 48 hours. Compounds are tested at a single concentration, which is 10^-5 M for most compounds. The reported endpoint is percent growth (GI% or GIPRCNT), where numbers from 0 - 100% represent growth inhibition, and numbers from -100% - 0 represent cell death. For example, a value of 40 represents 60% growth inhibition. A value of 0 means no net growth occurred over the course of the experiment. A value of -40 indicates 40% of cells at the beginning of the experiment died by the end of the experiment. A value of -100 means all cells are dead at the end of the experiment.
NCI-60 Human Tumor Cell Lines Screen was performed using the standard one-dose NCI protocol, which is described in more detail at https://dtp.cancer.gov/discovery_development/nci-60/default.htm.
Compounds with GIPRCNT values below 10 were considered active. Activity score was based on GIPRCNT using the following formula: […]
Score is 0 for GIPRCNT values of 100 or above, 50 for GIPRCNT values of 0, and 100 for GIPRCNT values of -100.

Structure (SMILES) | growth
O=C(N/N=C/c1ccccc1Cl)c1cccc2ccccc12 | 98.5% (inactive)
Oc1ccccc1/C=N/N=C/c1c(O)ccc2ccccc12 | 63.4% (inactive)
C=CN(C)S(C)(=O)=O | 16.8% (inactive)
C=CCNC(=S)NNc1ccc([N+](=O)[O-])cn1 | 113% (inactive)
[N-]=[N+]=Nc1ncc(-c2ccc(C(F)(F)F)cc2)c(NC2CCCCCC2)n1 | 21.3% [100 µM] (inactive)
COc1cc2ncnc(-n3ncc4cc(NC(=O)Nc5ccc(Cl)c(C)c5)ccc43)c2cc1OC | 72% (inactive)
Nc1ccc(N=Nc2ccccc2)c2cc(S(=O)(=O)O)ccc12 | 97% (inactive)
O=C(NC1CCN(Cc2ccccc2)CC1)c1cc(-c2cccnc2)nc2ccc(Cl)cc12 | 45% (inactive)
CC#Cc1nc(Nc2cc(C)[nH]n2)c2ccccc2n1 | 2.69% [100 µM] (active)
N#CCc1ncc(-c2ccc(C(F)(F)F)cc2)c(NC2CCCCCC2)n1 | 20.7% [100 µM] (inactive)
CC(=O)C(CO)C(=O)Nc1ccccc1 (stereo not given) | 94.5% (inactive)
CCOC(=O)C1=NN(c2ccccc2)C2=NC(=O)/C(=C\c3cn(-c4ccccc4)nc3-c3cc4ccccc4o3)C(=O)N12 | 86.6% (inactive)
CCOC(=O)CSSCC(=O)OCC | 94.4% (inactive)
CC(=O)c1ccc2c(c1)c1ccccc1n2C | 103% (inactive)
COc1cc(OC)c(/C=C/c2ccc3ccccc3[n+]2C)c(OC)c1 | 9.72% (active)
CCCCCSc1ccc2nc(NC(=O)OCC)sc2c1 | 29.7% (inactive)
CC([C@H]1CCC2C3CCC4C[C@@H](N)CC[C@]4(C)C3CC[C@@]21C)N(C)C (stereo not given in full) | 55.9% (inactive)
COc1cc(/C(=C2/O[C@@H]([C@H]3COC(C)(C)O3)[C@H]3OC(C)(C)O[C@@H]23)c2ccc3c(c2)OCO3)cc(OC)c1OC | 55.9% (inactive)
C=CC1CN2CCC1CC2C(O)c1ccnc2ccc(OC)cc12 (stereo not given) | 102% (inactive)
COc1ccc2c(c1)/C(=C/c1c(-c3cc(OC)c(OC)c(OC)c3)nc3sccn13)C(=O)N2 | 86.6% (inactive)

Structure (SMILES) | growth
N#Cc1ccc(OCc2nc(N)nc(N)c2-c2ccc(Cl)c(Cl)c2)cc1 | 82.2% (inactive)
O=C(CN1C(=O)NC(c2ccccc2)(c2ccccc2)C1=O)c1ccc(N2CCCC2)cc1 | 81.2% (inactive)
Nc1nc2c(c3cnccc13)C(c1cccc(Br)c1)Cc1cnccc1-2 (stereo not given) | 43.9% (inactive)
CCCCCCCCCCCCCCCCC(=O)O.CCCCCCCCCCCCCCCCCC(=O)O.CCCCCCCCCCCCCCCCCC(=O)O.CCCCCCCCCCCCCCCCCC(=O)O.CCCCCCCCCCCCCCCCCC(=O)O.CO[CH-]OC12COC1CC(O)C1(C)C(O)C(OC(C)O)C3=C(C)C(OC(=O)C(O)C([NH-])c4ccccc4)CC(O)(C(OC(=O)c4ccccc4)C21)C3(C)C.[Cu+].[Zn].[Zn].[Zn].[Zn].[Zn] (stereo not given) | 45.9% (inactive)
CCCCCSc1ccc2nc(NC(=O)OCCC)sc2c1 | 38.1% (inactive)
COc1cc(CCNc2cnc3cc(N)cc(N)c3n2)cc(OC)c1 | 140% (inactive)
CC(=O)N(N=O)c1ccc([N+](=O)[O-])cc1Cl | 29.2% (inactive)
Cc1nc2ccccc2c(=O)n1-c1cccc(OCc2cn(-c3cccc(O)c3)nn2)c1 | 68.4% (inactive)
COc1ccc(-n2nnnc2-c2cn[nH]c2C(F)(F)F)cc1 | 77.8% (inactive)
COc1cc(-c2cc3cnccc3c3nc(N)c4ccncc4c23)cc(OC)c1OC | 37.5% (inactive)
Nc1ncn([C@@H]2O[C@H](CO)[C@@H](O)C2(F)F)c(=O)n1 | 76.2% (inactive)
COc1cc(Cn2ccc3c2-c2oncc2CC3)cc(OC)c1 | 32.2% (inactive)
Cc1c(CN(C)C)cc(C(C)C)cc1C(C)C | 131% (inactive)
CCOC(=O)c1csc(-c2ccc(COC(=O)c3ccccc3)o2)n1 | 102% (inactive)
O=c1c2c(c3ccccc3n1-c1ccccc1)NC(=S)NC2c1ccccc1 (stereo not given) | 59.9% (inactive)
Cc1ccnc2c(NC(C)CCCN)cc(O)c(O)c12 (stereo not given) | 106% (inactive)
COc1cc(NC(=O)CSc2nc3ccc(Cl)cc3c(=O)n2-c2ccc(F)cc2)cc(OC)c1OC | 72.6% (inactive)
Cc1cc2c(-c3nc4ccccc4n3C)c(O)c(O)cc2c(O)c1-c1c(C)cc2c(-c3nc4ccccc4n3C)c(O)c(O)cc2c1O | 19.3% (inactive)
Cc1c(Cc2ccccc2)c(=O)oc2c(C)c(OCc3n[nH]c(=S)o3)ccc12 | 53.1% (inactive)
COc1ccc(-c2nc(Nc3nc4ccccc4[nH]3)nc(N)c2C#N)cc1 | 97.1% (inactive)
